# PubChem BioAssay (NCI)
# Where “and” joins values, the source holds several entries; their conditions need not be identical. Identical values can stand only once. Compounds without any hit were thinned out: in the full panel of roughly 83,000, 20% have a hit.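 Results are percent growth after 48 hours of single-concentration exposure. 100 means growth as in untreated cells, lower positive values show inhibition; negative values down to -100 show cell death.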 Unmarked numbers belong to inactive results. Calls of active or inactive are those of the source. Rule for the calls: active = growth percent below 10; inactive = the rest.
# Legend:
# Assay in all cases: NCI-60 one-dose screen, 48 h (100 = growth as untreated, 0 = no growth, -100 = all killed)
# Conditions in all cases: 10 µM unless noted
# [1] = tested on: T-47D breast
# [2] = tested on: BT-549 breast
# [3] = tested on: MDA-MB-435 melanoma
# [4] = tested on: SW-620 colon
# [5] = tested on: MCF7 breast
# [6] = tested on: HCT-116 colon
# [7] = tested on: HCC-2998 colon
# [8] = tested on: KM12 colon
# [9] = tested on: MDA-MB-468 breast
Structure (SMILES),growth [1],growth [2],growth [3],growth [4],growth [5],growth [6],growth [7],growth [8],growth [9]
O=c1oc2ccccc2cc1-c1csc(N=Nc2c(O)[nH]c3ccc(Cl)cc23)n1,93.6%,104%,106%,109%,81.4%,106%,103%,103%,106% and 94.5%
CC(C)CSc1nc(NCCc2c[nH]c3ccccc23)c(C#N)c(-c2ccc(Cl)cc2)n1,31.7%,83.5%,72.5%,24.9%,16.4%,19.5%,52.3%,35.1%,53.9%
O=C(CN1C(=O)/C(=C/c2ccccc2Cl)SC1=S)N1CCOCC1,70.9%,119%,91.3%,38.6%,49.6%,61.1%,124%,101%,-2.81% (active)
CCOP(=O)(OCCCl)c1nc(-c2ccc(C)cc2)oc1NCc1ccccc1 (configuration not stated),48.1%,92%,87.2%,86.5%,50.3%,63.3%,94.6%,77.6%,62.9%
Cn1cc(NC(=O)c2cc(NC(=O)c3ccc(C#Cc4ccccc4)cc3)cn2C)cc1C(=O)NCCCN1CCOCC1,22.2%,73.5%,-56.6% (active),-44.3% (active),-93.1% (active),-87.3% (active),-56% (active),3.14% (active),-69.7% (active)
CNS(=O)(=O)c1ccc(Nc2ccc(C(F)(F)F)cc2)c(-c2cn(C)cn2)c1,47.7%,58.7%,55.5%,70.9%,42.3%,49.4%,43.6%,35.9%,-1.31% (active)
CC1CN(c2oc(-c3ccc([N+](=O)[O-])cc3)nc2C#N)CC(C)O1 (configuration not stated),97.4%,107%,100%,102%,88.4%,108%,101%,103%,125%
C/C(=N\N=C\c1cc([N+](=O)[O-])ccc1Cl)c1ccc2c(c1)Nc1ccccc1S2,29.7%,63%,77.2%,50%,63.1%,11.1%,90.5%,89.1%,34.1%
O=C(NN1C(=O)/C(=C/C=C/c2ccc([N+](=O)[O-])o2)SC1=S)c1ccc(Cl)cc1,-91.2% (active),-91.1% (active),-86.2% (active),-80.9% (active),-60% (active),-76.1% (active),-96.2% (active),-93% (active),-85.9% (active)
COc1cc2oc(-c3cccc(C(=O)Nc4ccc(Cl)cc4)c3)cc(=O)c2c(OCC(=O)N[C@@H](Cc2ccccc2)C(=O)O)c1OC,109%,125%,101%,99.2%,93.2%,109%,121%,105%,112%
N/C(=N\c1nc2ccccc2s1)NC(=O)Nc1ccc(Cl)cc1Cl,-10.7% (active),-17.6% (active),-97.3% (active),-67.9% (active),-4.93% (active),-79.6% (active),-25.4% (active),-64.4% (active),-48.6% (active)
Cn1cc(-c2nnc(N)nc2-c2c[nH]c3ccc(Br)cc23)c2cc(Br)cnc21,47.7%,50.2%,33.6%,75.1%,29.8%,44.8%,72.7%,49.3%,25%
CC(=O)Nc1ccc(-n2cnc3ccc(-c4ccc(O)cc4)cc32)cc1,47.9%,51.4%,44.7%,39.2%,10.6%,20.2%,66.3%,17.8%,22%
COc1ccc(CCC2c3c(cc4c(c3OC)OCO4)CCN2C)cc1 (configuration not stated),-43.1% (active),-69.9% (active),-66.2% (active),-78.1% (active),-82.3% (active),-58.3% (active),-78.8% (active),-37.3% (active),-81.5% (active)
Cc1ccc([C@H]2C(C(=O)c3ccc(Cl)cc3)C3(N[C@@H]2c2ccccc2)C(=O)Nc2ccc(Br)cc23)cc1 (some centres not stated),41.1%,96.3%,67.6%,70.6%,21.2%,30.7%,25.7%,39%,59.5%
CC1(c2cc3cc(Br)ccc3oc2=O)NC(=O)c2c(/C=C/C(=O)OC3CC4CCC3(C)C4(C)C)cccc2N1 (configuration not stated),46.2%,83.9%,99.2%,89.1%,50.6%,53.8%,95.9%,72.8%,13.4%
O=C(Cn1nc(-c2ccccc2)ccc1=O)N/N=C/c1ccc(N2CCOCC2)cc1,69.4%,121%,97.6%,102%,83.8%,103%,113%,102%,104%
CC(=O)OC[C@@]1(C)C2CC[C@]3(C)C(CC=C4C5CC(C)(C)CC[C@]5(C(=O)Nc5cccc(C)c5)CC[C@]43C)[C@@]2(C)C[C@@H](OC(C)=O)[C@@H]1OC(C)=O (some centres not stated),24.3%,47.4%,48.2%,40.5%,24.9%,21.8%,49%,48.7%,1.92% (active)
C#CCOc1cc(N(CC)CC)ccc1C(C(=O)NC(C)(C)C)N(C(=O)C1CCc2cc(F)ccc2O1)c1ccc(F)c(Cl)c1 (configuration not stated),42.3%,61.9%,65.7%,74.3%,30.5%,38.2%,92%,57.5%,37.6%
CC(C)Sc1nc(NCCc2c[nH]c3ccccc23)c(C#N)c(-c2ccc(F)cc2)n1,20.8%,65%,58.7%,6.5% (active),4.29% (active),3.83% (active),21.5%,15.7%,2.22% (active)
O=C1/C(=C/C2=Cc3ccccc3OC2)SC(=S)N1c1ccccc1F,95%,77.8%,108%,112%,78.4%,96.4%,109%,102%,99%
COc1ccc(NC(=O)[C@H](CO)NC(=O)OC(C)(C)C)cc1C(=O)Nc1cccc(C2CC(=O)c3c(cc(OC)c(OC)c3OC)O2)c1 (some centres not stated),25.8%,12.7%,41.1%,73.9%,30%,32.3%,83%,43.8%,36.2%
C#CCOc1cc(N(CC)CC)ccc1C(C(=O)NC(C)(C)C)N(C(=O)C1CCc2cc(F)ccc2O1)c1ccccc1F (configuration not stated),30.2%,40.3%,35.9%,42.1%,16.6%,20.5%,73.2%,18.8%,25.5%
COc1ccc2[nH]cc(-c3nnc(N)nc3-c3cn(C)c4ncc(Br)cc34)c2c1,62.5%,64.1%,81.9%,87.9%,68.7%,79.6%,80.2%,75.5%,42.9%
Cn1cc(NC(=O)c2cc(NC(=O)c3ccc(/C=C/c4ccccc4)cc3)cn2C)cc1C(=O)NCCCN1CCOCC1,46.4%,71.7%,-73.1% (active),-34% (active),-84.8% (active),-90.1% (active),-80.1% (active),-45.8% (active),-61.3% (active)
O=c1onc(-c2cc3ccccc3nc2Cl)n1-c1cccc2ccccc12,3.09% (active),28.5%,-11.8% (active),29.7%,21.4%,40.2%,71.1%,44.2%,-25.2% (active)
COc1c(F)ccc(C(=O)Nc2ccc3nc(NC(=O)C4CCCN(S(=O)(=O)C5CC5)C4)sc3c2)c1F (configuration not stated),-5.4% (active),-8.29% (active),39.5%,78.7%,15.2%,32.2%,59.8%,44%,3.58% (active)
COc1cc2oc(-c3cccc(NC(=O)[C@H](Cc4ccccc4)NC(=O)OC(C)(C)C)c3)cc(=O)c2c(OC)c1OC,38.7%,28.7%,61.9%,43.3%,22.1%,15.1%,69.6%,19.5%,41.8%
